SMILES strings stand for the structures. About 83,000 compounds went through this panel and 20% of them were active in at least one assay; those are over-represented in the sample as a whole.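 Single-dose data. Exposure time 48 hours. Values below 10 considered active.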 A number with no mark means an inactive call. The source made the active and inactive calls.

Among the test systems are T-47D breast; BT-549 breast; MDA-MB-435 melanoma; SW-620 colon; MCF7 breast; HCT-116 colon; HCC-2998 colon; KM12 colon.
Assay in all cases: NCI-60 one-dose screen, 48 h (100 = growth as untreated, 0 = no growth, -100 = all killed)
Common to all, as to settings: 10 µM unless noted

`COc1ccc2c(c1)NC1=C(C(=O)OC1)C2c1cc(OC)c2c(c1)OCO2` (configuration not stated): the growth is 53.8% in the test with T-47D breast; 32.4% in the test on BT-549 breast; -14.7% (active) in the test with MDA-MB-435 melanoma; 21.2% in the test with SW-620 colon; 17.9% in the test with MCF7 breast; 6.69% (active) in the test with HCT-116 colon. The growth is 11.3% with HCC-2998 colon and 2.35% (active) in the test with KM12 colon.

With `Clc1cc(Cl)c2nc(-c3ccc(-c4ccc(/C=N/NC5=NCCN5)cc4)s3)cn2c1`, the growth in the test with T-47D breast is 79.6%; in the test on BT-549 breast it was 90.9%; in the test on MDA-MB-435 melanoma it was 99.3%; with SW-620 colon, 79.2%; in the test on MCF7 breast, 57.8%; in the test with HCT-116 colon, 86.3%. Besides, the growth was 105% with HCC-2998 colon and 93% in the test on KM12 colon.

In the case of `O=c1ccn(-c2ncnc3nc[nH]c23)cc1`, the growth in the test with T-47D breast was 84%; in the test on BT-549 breast, 98.9%; in the test with MDA-MB-435 melanoma it was 102%; in the test with SW-620 colon it was 96%; in the test on MCF7 breast, 88%; in the test with HCT-116 colon, 96.5%. Further, the growth with HCC-2998 colon is 106%; in the test on KM12 colon, 91.8%.

As to `O=C(Nc1ccncc1)C(=O)c1cn(S(=O)(=O)c2ccc(Cl)cc2)c2ccccc12`, the growth is 41.2% in the test with T-47D breast; 39.2% in the test on BT-549 breast; 0.272% (active) in the test on MDA-MB-435 melanoma; 10.4% in the test with SW-620 colon; 16.8% in the test with MCF7 breast; 15.3% in the test with HCT-116 colon. Besides, the values for the growth with HCC-2998 colon and in the test with KM12 colon were 54.7% and 19.8%, respectively.

With `COc1ccc(Nc2ncccc2C(=O)NCc2cn(Cc3cccc(Oc4ccccc4)c3)nn2)cc1`, the growth was 50.5% in the test on T-47D breast; 53.1% in the test with BT-549 breast; -16.3% (active) with MDA-MB-435 melanoma; 24.6% in the test on SW-620 colon; 20% with MCF7 breast; 23.3% in the test on HCT-116 colon. Further, the growth in the test with HCC-2998 colon was 41.7%; in the test with KM12 colon, 20.2%.

As to `CCCCCCCCCCCC(=O)NCCC[N+](C)(C)CC(=O)[O-]`, the growth in the test on T-47D breast was 92%; with BT-549 breast, 85.5%; in the test on MDA-MB-435 melanoma it was 88.7%; with SW-620 colon, 109%; with MCF7 breast, 99.8%; with HCT-116 colon it was 89.9%. The growth in the test on HCC-2998 colon is 96%; with KM12 colon, 86.6%.

Regarding `COc1ccc(-c2ccc(C)n2-c2ccc(-c3nc4cc(Cl)ccc4s3)cc2)cc1`, the growth in the test with T-47D breast was 66.8%; with BT-549 breast it was 116%; with MDA-MB-435 melanoma it was 95.1%; in the test on SW-620 colon, 103%; with MCF7 breast, 48.3%; with HCT-116 colon, 97.4%. Moreover, the growth in the test with HCC-2998 colon was 92.3%; with KM12 colon, 89.1%.

Consider `Cc1ccc(-c2csc(NC(=O)CCCCl)n2)cc1`, for which the growth with T-47D breast was 77.2%; with BT-549 breast it was 98.1%; in the test on MDA-MB-435 melanoma, 103%; with SW-620 colon, 107%; in the test with MCF7 breast, 90.7%; in the test with HCT-116 colon, 98.6%. Further, the growth with HCC-2998 colon was 103%; in the test on KM12 colon, 95%.

In the case of `NC(=S)N/N=C(/CCN1CCCC1)CC(C1=C(O)C2=CCCCC2OC1=O)c1ccccc1` (configuration not stated), the growth in the test with T-47D breast was 47%; in the test on BT-549 breast, 90.9%; in the test on MDA-MB-435 melanoma, 90.7%; with SW-620 colon, 69%; in the test on MCF7 breast, 14.9%; with HCT-116 colon, 9.46% (active). In addition, the growth in the test with HCC-2998 colon and in the test with KM12 colon was 102% in each case.

As for `O=C1/C(=C/c2ccccc2)Oc2ccc(O)c(I)c21`, the growth with T-47D breast is 77.5%; in the test on BT-549 breast it was 84.3%; in the test on MDA-MB-435 melanoma, 103%; with SW-620 colon, 95.5%; with MCF7 breast, 54.8%; with HCT-116 colon, 98.2%. Also, the growth with HCC-2998 colon was 114%; in the test on KM12 colon it was 98.8%.

Consider `CN(C[C@H]1Cc2c(cccc2N2CCN(Cc3ccccn3)CC2)CN1)[C@H]1CCCc2cccnc21`, for which the growth in the test with T-47D breast was 44.6%; with BT-549 breast, 81.9%; in the test on MDA-MB-435 melanoma, 69.6%; in the test with SW-620 colon it was 51.3%; in the test on MCF7 breast, 44.1%; with HCT-116 colon, 30.8%. Also, the growth with HCC-2998 colon was 94%; in the test on KM12 colon, 51.7%.

For `COc1ccc(-c2nc3sccn3c2/C=C/C(=O)c2cc(F)cc(F)c2)cc1`, the growth with T-47D breast is 40.5%; in the test on BT-549 breast, 127%; in the test with MDA-MB-435 melanoma, 94.2%; in the test with SW-620 colon, 53.9%; in the test on MCF7 breast it was 20.3%; in the test on HCT-116 colon, 53.7%. For the same molecule, the growth in the test on HCC-2998 colon was 51.3%; in the test on KM12 colon it was 84.3%.

For the molecule `COc1ccc(Nc2nn3c(C)cc(C)nc3c2C(=O)Nc2ccc(C)cc2)c(OC)c1`, the growth is 87.7% in the test with T-47D breast; 96.2% in the test with BT-549 breast; 105% in the test with MDA-MB-435 melanoma; 105% in the test on SW-620 colon; 101% with MCF7 breast; 99% with HCT-116 colon. Besides, the growth was 94.2% in the test on HCC-2998 colon and 100% in the test on KM12 colon.

On to `CC(C)(C)Nc1c(-c2cccs2)nc2ncccn12`, for which the growth in the test with T-47D breast was 93.1%; in the test with BT-549 breast, 105%; in the test with MDA-MB-435 melanoma it was 107%; in the test on SW-620 colon, 103%; in the test on MCF7 breast, 93.8%; in the test on HCT-116 colon it was 98.6%. Also, the growth with HCC-2998 colon is 100%; in the test with KM12 colon it was 97.5%.

The values are drawn from PubChem BioAssay (NCI).
